Only some compounds are listed: those with a hit (about 1.5% of all), similar ones and a draw of the others.
TDP1 block = qHTS Assay for Inhibitors of Tyrosyl-DNA Phosphodiesterase (TDP1); actives 0.28% (n = 350,000); Tyrosyl-DNA phosphodiesterase 1 (Homo sapiens), Q9NUW8; Potency, µM (series often up to 130 µM), for the others: top-dose activity change, negative = inhibition, most hits filed as inhibitors; recombinant TDP1, AlphaScreen DNA substrate cleavage; also: potency is read from the fitted curve at half-maximal effect; nearly all actives have a fitted effect of over 40% in size
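Recombinant E. coli-expressed Tdp1 (1 nM) preincubated with compound 15 min at RT, then 5'-biotin/3'-phosphotyrosine-FITC DNA substrate (15 nM) added for 5 min. AlphaScreen beads (10 ug/ml) added, 10 min RT; tyrosine-FITC cleavage read as signal loss.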
PI5P4Ka inh = qHTS for Inhibitors of phosphatidylinositol 5-phosphate 4-kinase (PI5P4K) | PI5P4Kalpha enzyme, ADP-Glo luminescence, 60 min; stronger effect = lower value | actives 1.2% (n = 330,000) | max response, %; active = max response of -50% or lower; inconclusive = between -30% and -50%; inactive = -30% or higher; also: value at the top dose of about 77 µM
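Quantitative HTS of the MLSMR library against PI5P4Kalpha with substrate. ATP added last at 5 microM final; room temperature, 60 minutes. Remaining ATP depleted, ADP converted and read as luminescence.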
WRN inhibitor = qHTS for Inhibitors of WRN Helicase; actives 0.46% (n = 360,000); Potency, µM (top dose mostly 114 µM), inactives show at the top dose activity change, negative = inhibition, hits mostly inhibitors; WRN helicase unwinding, fluorescent forked duplex, kinetic; also: potency is read from the fitted curve at half-maximal effect; nearly all actives have a fitted effect of over 55% in size
Target sequence (Q14191 whole entry, looked up): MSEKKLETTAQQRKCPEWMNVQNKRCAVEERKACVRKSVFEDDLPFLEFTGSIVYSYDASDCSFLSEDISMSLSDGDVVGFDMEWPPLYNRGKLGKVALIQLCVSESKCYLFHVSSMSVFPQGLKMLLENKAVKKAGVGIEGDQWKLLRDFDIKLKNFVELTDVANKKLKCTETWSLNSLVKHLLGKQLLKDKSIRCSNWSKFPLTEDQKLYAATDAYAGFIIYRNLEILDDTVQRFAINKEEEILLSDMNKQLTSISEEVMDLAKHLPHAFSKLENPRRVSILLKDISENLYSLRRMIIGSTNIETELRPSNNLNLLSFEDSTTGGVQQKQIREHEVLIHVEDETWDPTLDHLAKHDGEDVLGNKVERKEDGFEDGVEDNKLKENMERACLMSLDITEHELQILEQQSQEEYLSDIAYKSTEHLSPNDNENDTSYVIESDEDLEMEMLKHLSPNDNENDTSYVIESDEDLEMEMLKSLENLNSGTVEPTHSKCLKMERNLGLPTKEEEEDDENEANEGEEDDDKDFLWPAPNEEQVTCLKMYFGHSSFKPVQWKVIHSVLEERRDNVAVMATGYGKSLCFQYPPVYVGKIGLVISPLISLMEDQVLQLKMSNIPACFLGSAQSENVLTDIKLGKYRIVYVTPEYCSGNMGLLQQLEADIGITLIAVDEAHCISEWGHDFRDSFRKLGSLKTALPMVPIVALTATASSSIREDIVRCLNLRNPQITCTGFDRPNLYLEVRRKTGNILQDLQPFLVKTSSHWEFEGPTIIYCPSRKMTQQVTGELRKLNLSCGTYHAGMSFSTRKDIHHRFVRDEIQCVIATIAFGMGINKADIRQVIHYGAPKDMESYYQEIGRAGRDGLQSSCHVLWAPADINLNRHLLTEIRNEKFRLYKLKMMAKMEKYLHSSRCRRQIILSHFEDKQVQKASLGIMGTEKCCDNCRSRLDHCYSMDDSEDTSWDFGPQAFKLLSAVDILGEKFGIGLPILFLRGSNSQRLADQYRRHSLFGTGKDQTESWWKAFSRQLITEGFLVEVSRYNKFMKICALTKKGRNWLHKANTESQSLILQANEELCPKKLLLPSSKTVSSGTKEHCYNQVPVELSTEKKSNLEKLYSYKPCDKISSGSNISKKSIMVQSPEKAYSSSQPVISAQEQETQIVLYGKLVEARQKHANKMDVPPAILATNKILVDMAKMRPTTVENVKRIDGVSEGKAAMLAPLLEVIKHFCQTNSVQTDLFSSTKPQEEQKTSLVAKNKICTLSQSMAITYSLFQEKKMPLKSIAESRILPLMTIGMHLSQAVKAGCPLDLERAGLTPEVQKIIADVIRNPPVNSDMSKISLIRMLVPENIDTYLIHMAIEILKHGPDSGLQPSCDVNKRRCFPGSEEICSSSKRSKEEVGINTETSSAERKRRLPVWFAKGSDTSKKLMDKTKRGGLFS
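Kinetic fluorescence helicase assay: unwinding of a quenched forked DNA duplex (100 nM final) with 2 mM ATP final raises red fluorescence (525/598 nm). Compounds sat 15 min at room temperature with 20 nM WRN beforehand.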
FEN1 inhibitor = qHTS Assay for the Inhibitors of Human Flap endonuclease 1 (FEN1). Recombinant FEN1 flap cleavage, fluorescence, 15 min. Potency, µM (top dose mostly 114 µM), without a hit: at the highest dose activity change, negative = inhibition, actives largely listed as inhibitors. AID 588795, 2011. actives 0.35% (n = 390,000); also: potency is read from the fitted curve at half-maximal effect; nearly all actives have a fitted effect of over 65% in size
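FEN1 at 10 nM preincubated with compounds 15 min at room temperature, then flap DNA substrate added at 50 nM final. Signal read at 0 and 15 min; concentration-response fitted with four-parameter Hill equation.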
Tb PFK inh = qHTS Assay to Find Inhibitors of T. brucei phosphofructokinase | ATP-dependent 6-phosphofructokinase (Trypanosoma brucei brucei), O15648 | T. brucei PFK, ADP-Glo luminescence | AID 485367, 2010 | Potency, µM (highest dose often 57.5 µM), for the others: at the highest dose activity, negative = inhibition, usual class: inhibitors | actives 0.17% (n = 330,000);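 also: potency is read from the fitted curve at half-maximal effect; 0% = uninhibited 1x PFK enzyme wells and -100% = no-enzyme wells; nearly all actives have a fitted effect of over 60% in size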
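PFK 1.25 nM, F6P 0.5 mM, ATP 0.1 mM, 0.1 M TEA pH 8.0, 5 mM MgCl2, 0.01% Tween20, 0.1% BSA; 45 min RT. ADP-Glo readout. qHTS titration up to 57 uM; curves fitted, compounds curve-classed.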
PGK inhibitor = qHTS Assay to Find Inhibitors of Phosphoglycerate Kinase | PGK/GAPDH coupled, Kinase-Glo luminescence, 60 min | Potency, µM (doses to about 57.5 µM), without a hit: top-dose activity change, negative = inhibition, hits mostly inhibitors | actives 0.043% (n = 380,000) | AID 602233, 2012; also: potency is read from the fitted curve at half-maximal effect; nearly all actives have a fitted effect of over 60% in size
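Luminescent ATP detection (Kinase-Glo Plus) follows a 60-minute room-temperature incubation, with wells lacking PGK as controls. Buffer: 100 mM TEA (pH 7.6), 5 mM MgCl2, 0.01% Tween-20. Coupling enzyme GAPDH (100 nM final) supplies unstable 1,3-BPG in-well.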
Active calls of the source: *; i = inactive; ? = inconclusive; . = no result given; [ ] = remark or other dose. Unless noted, calls follow the shape of the dose curve; as a rule, active = well fitted curve in the direction sought with a large enough effect; inconclusive = small, poorly fitted or top-dose-only effect, or another doubt; inactive = no such curve, though single readings can be large; an effect the other way counts as inactive or inconclusive. Unless noted, % is scaled to controls: 0 for no effect and ±100 for the full control effect.

SMILES	TDP1 block	PI5P4Ka inh	WRN inhibitor	FEN1 inhibitor	Tb PFK inh	PGK inhibitor
O=C(/C=C/c1ccc(Br)o1)OCc1nc2ccsc2c(=O)[nH]1	.	-66.5*	14.1µM*	79.4µM*	?	?
COc1ccc(C(=O)/C(Br)=C/C(=O)O)cc1	4.7%	.	.	.	.	.
O=[N+]([O-])c1ccc(O/N=[N+](\[O-])N2CCCC2)c([N+](=O)[O-])c1	.	.	.	0.6%	.	.
CCOc1cc(/C=C2\N=C(SC)SC2=O)cc([N+](=O)[O-])c1OC(C)=O	7.7%	?	?	50.1µM*	6.0%	-6.0%
COc1ccc(C2Nc3ccc(Cl)cc3C(=O)N2Cc2ccccc2)cc1COc1ccc(NC(C)=O)cc1 (centres undefined)	-13.6%	.	.	.	.	.
O=c1[nH]c2ccccc2c(O)c1-[n+]1ccccc1	1.2%	-12.1	4.9%	-16.1%	-1.8%	i
N#CN1CCC(NS(=O)(=O)c2cccc(C(F)(F)F)c2)CC1	0.6%	.	.	.	.	.
COc1ccc(/C=C/C(=O)NC(=S)Nc2ccc(C(=O)O)cc2)cc1	89.1µM*	?	-24.2%	?	1.1%	-14.4%
COc1cc(/C=N/NC(=O)c2ccc(NS(=O)(=O)c3cccs3)cc2)cc(OC)c1O	2.8%	-59.8*	-13.1%	?	20.1%	-10.0%
O=C(O)/C=C/c1ccc([N+](=O)[O-])o1	31.6µM*	-10.6	-25.2%	-18.8%	0.5%	15.8µM*
CCc1cc2c(-c3ccccc3)cc(=O)oc2cc1OC(C)C(C)=O (centres undefined)	0.3%	10.5	0.2%	-14.7%	?	-11.8%
C[C@H](Cc1nc2c(cnn2-c2ccccc2Cl)c(=O)[nH]1)C(F)(F)F	10.8%	.	.	.	.	.
COc1ccccc1N1CCN(C(=O)c2[nH]c(C(F)(F)F)nc2-c2ccccc2)CC1	.	-2.4	-4.1%	.	.	.
COc1cc([C@H]2Oc3cc([C@H]4Oc5cc(O)cc(O)c5C(=O)[C@@H]4O)ccc3O[C@@H]2CO)ccc1O	18.9%	-26.9	-6.9%	-20.2%	0.5%	0.0%
S=c1[nH]nc(-c2cc(-c3ccccc3)n[nH]2)n1/N=C/C(Br)=C/c1ccccc1	5.9%	?	44.7µM*	?	-24.9%	-9.2%
CCCC[C@@H]1CCCO[C@@](C(=O)NCC2CC2)(C(F)(F)F)C1	6.2%	.	.	-8.1%	.	.
C#CCOCCOCCOCCNc1nc(N2CCN(C(=O)CCCCCCCCCCNC(=O)Cn3cc(CCCCCN)nn3)CC2)nc(N2CCN(C(=O)CCCCCCCCCCNC(=O)[C@H](CO)n3cc(CCCCCN)nn3)CC2)n1	12.0%	-58.3*	79.4µM*	?	-28.5%	9.8%
COc1cccc(C(=O)NC(=S)Nc2ccc(Cl)cc2C(=O)O)c1	-1.2%	-63.1*	7.7%	10.4%	0.9%	4.8%
c1ccc(OCCNc2nc(NCC3CC3)nc3cc(-c4ccccc4)sc23)cc1	.	.	-0.9%	.	.	.
CC(=O)OC1C=C[C@@H](OC(C)=O)C1 (some centres undefined)	8.2%	.	.	.	.	.
Cc1ccc(S(=O)(=O)N2CCN(c3nc(-n4ccnc4)nc4ccccc34)CC2)cc1	.	.	.	-13.2%	.	.
COc1ccc2ccccc2c1C1CC(=O)N2CN(Cc3ccco3)CSC2=C1C#N (centres undefined)	6.1%	?	-11.2%	?	-4.6%	-8.1%
O=C(O)c1ccc(N=N/C(=N\Nc2ccc(C(=O)O)cc2)c2ccccc2)cc1	-3.6%	-79.6*	-13.2%	?	11.6%	?
Cc1ccc(OCC(=O)c2ccc(Cl)s2)c([N+](=O)[O-])n1	-5.9%	-55.8*	-24.8%	-2.7%	3.6%	-0.9%
O=c1[nH]nc(SCc2ccccc2)c(=O)[nH]1	0.0%	-10.9	7.0%	-1.7%	0.1%	-8.8%

High-throughput results from PubChem.
